Only some compounds are listed: those with a hit (about 5.9% of all), similar ones and a draw of the others.
ALR H2O2 inh = blocks human ALR sulfhydryl oxidase activity | purified ALR, DTT oxidation, H2O2 HRP-luminol luminescence | inhibition, % (concentration not given with the values) | 290,000 compounds, 3.8% hits | AID 485317;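 active = mean replicate inhibition above about 79%, with every replicate also reaching it, limit read from the data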
Target sequence (P55789 whole entry, looked up): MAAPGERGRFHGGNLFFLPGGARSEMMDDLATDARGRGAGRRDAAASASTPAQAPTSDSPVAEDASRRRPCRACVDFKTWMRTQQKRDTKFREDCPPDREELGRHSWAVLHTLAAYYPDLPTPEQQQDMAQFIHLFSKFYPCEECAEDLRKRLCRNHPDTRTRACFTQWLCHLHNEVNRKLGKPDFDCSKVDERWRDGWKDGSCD
ABHD5-PLIN5 inh = inhibitors of human ABHD5-perilipin-5 interaction. 360,000 compounds, 0.78% hits. Q00G26+Q8WTS1. inhibition, % at 4 µM. Split G. princeps luciferase complementation, luminescence, 4 h. AID 602281;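 active = inhibition above the mean inhibition across every tested compound plus 3 SD, cut at about 22% in these data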;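 note: 0% = DMSO only wells and the 100% control is not disclosed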
Rtt109 HAT inh = blocks Candida albicans Rtt109/Vps75 acetyltransferase activity | purified Rtt109/Vps75, ThioGlo CoA-SH fluorescence, 4 h | inhibition, % at 34.9 µM | 330,000 compounds, 0.16% hits | AID 540336;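 active = inhibition of at least 50% in every replicate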
LANA-H2B inh = blocks KSHV LANA binding to histone H2A/H2B; Q9QR71; cell-free LANA-H2A/H2B peptide, fluorescence polarization; inhibition, % (concentration not given with the values); 320,000 compounds, 0.6% hits; AID 2629; in the data active = inhibition mostly above about 10%, no sharp cut-off; inactive = mostly below about 6.7%
PRMT1 inh = PRMT1 (human) inhibition, primary screen. Q99873. 370,000 compounds, 1.3% hits. inhibition, % at 2.79 µM. recombinant PRMT1, activity-based probe fluorescence polarization;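 active = inhibition above about 21% made by adding two undisclosed values, limit read from the data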
Target sequence (Q99873 whole entry, looked up): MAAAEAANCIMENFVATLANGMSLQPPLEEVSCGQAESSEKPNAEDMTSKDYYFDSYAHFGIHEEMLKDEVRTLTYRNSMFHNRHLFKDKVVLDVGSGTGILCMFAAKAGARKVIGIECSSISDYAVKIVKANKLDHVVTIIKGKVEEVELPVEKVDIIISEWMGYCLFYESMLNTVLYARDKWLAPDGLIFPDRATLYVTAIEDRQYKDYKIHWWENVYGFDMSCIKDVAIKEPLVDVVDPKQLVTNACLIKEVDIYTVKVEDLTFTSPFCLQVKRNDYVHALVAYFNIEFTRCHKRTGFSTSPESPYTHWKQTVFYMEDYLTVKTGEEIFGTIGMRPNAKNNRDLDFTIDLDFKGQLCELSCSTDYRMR
rCAG RNA binder = r(CAG) repeat RNA binding. TO-PRO-1 dye displacement fluorescence. inhibition, % at 3 µM. 370,000 compounds, 1.3% hits. AID 651821;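 active = inhibition above the plate cutoff, the mean of all test compounds on that plate plus 3 SD, cut at about 35% in these data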;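 note: 0% = DMSO alone and 100% = 100 µM mitoxantrone as full dye displacement; higher means more dye released from RNA so lower well fluorescence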
Starred values were filed as active, the others as inactive; ? = inconclusive; . = no result given.

SMILES	ALR H2O2 inh	ABHD5-PLIN5 inh	Rtt109 HAT inh	LANA-H2B inh	PRMT1 inh	rCAG RNA binder
COc1ccc(C(C(=O)NCc2ccccc2)n2c(=O)c(-c3cc4ccccc4[nH]3)nc3ccccc32)cc1 (stereo not given)	.	-1	.	.	2	18
Cc1ccc2c(c1)C1CS(=O)(=O)N(CC(C)C)CN1C2 (stereo not given)	.	.	.	.	0	3
CCc1cc(-c2n[nH]c(=S)n2Cc2ccccc2)cs1	92*	-3	7	5	7	5
O=C(Cc1cccs1)N1CCN=C1SCc1ccccc1F	99*	-7	12	0	3	-1
O=C(O)CC/C(=N\NC(=O)c1ccncc1)c1ccccc1	-7	4	-11	-5	1	3
O=C(O)c1oc2ccccc2c1CSc1ccccn1	30	0	-5	3	4	4
Oc1cc(Nc2cccnc2)cc2cccnc12	90*	0	12	-3	3	6
CN=C1S/C(=C\c2ccc(O)c(Br)c2)C(=O)N1C	96*	-4	2	-5	-2	2
O=C(c1ccc(F)cc1Cl)N(Cc1ccccn1)CC1CCCO1 (stereo not given)	.	.	.	.	0	2
O=C(NCCc1c[nH]c2ccccc12)OCc1cn(Cc2ccc(F)c(F)c2)nn1	.	.	.	.	0	2
COc1ccc(S[C@]2(C(=O)N3CCN(c4ncccn4)CC3)CC(=O)N(c3ccc(Cl)cc3)[C@@H]2c2ccc(OC)cc2)cc1	.	.	.	.	1	11
O=C(Nc1ccccc1)c1cc(C2CCCCN2C(=O)c2cccs2)on1 (stereo not given)	.	2	.	.	0	1
COc1ccccc1CNC(=O)CS(=O)Cc1nc(-c2ccc(OC)c(OC)c2)oc1C (stereo not given)	99*	2	1	-1	9	-1
COc1cc(F)c(S(=O)(=O)N2CCCN(S(=O)(=O)c3cccc(N)c3)CC2)c(F)c1	.	.	.	.	-2	.
C#CCOCCOCCOCCNc1nc(N2CCN(C(=O)CCCCCCCCCCNC(=O)[C@H](CCCCN)n3cc(C)nn3)CC2)nc(N2CCN(C(=O)CCCCCCCCCCNC(=O)[C@H](CCCN=C(N)N)n3cc(C[C@@H](C)CC)nn3)CC2)n1	3	.	.	-35	.	.
Cc1ccc2nc(SCC(=O)O)nc(C)c2c1	-2	22*	10	2	3	0
COc1ccccc1NC(=O)CSc1nnc(C)o1	-7	-4	4	-2	0	-1
COCCn1nnnc1C(c1ccccc1)N1CCN(c2ccccc2)CC1 (stereo not given)	97*	2	-7	1	2	-3
CCn1c(SCC(=O)NN=Cc2cccc(OCc3ccccc3)c2)nnc1-c1ccc(OC)c(OC)c1	.	.	.	.	-3	5
CC(=NNC(=O)CSc1nnc(-c2ccccc2)n1-c1ccccc1)c1ccc2ccccc2c1	.	.	.	.	-3	12
O=C(CCN1C(=O)/C(=C/c2ccc(F)cc2)SC1=S)NCCc1ccc(O)cc1	1	0	-5	2	-4	6
CCOC(=O)C1=CCN(S(=O)(=O)c2ccc(C)cc2)C1c1cccc(C)c1 (stereo not given)	.	-6	.	.	-2	1
Cn1nc(C(=O)Nc2cc(Cl)ccc2N2CCCC2)c2ccccc2c1=O	.	-2	17	48*	-3	0
CCN(CC)CCN(C)C(c1cc2ccccc2o1)c1nnnn1C(C)(C)C (stereo not given)	.	4	.	.	-3	4
Nc1ccc(Nc2ccncc2[N+](=O)[O-])cc1	.	-1	50*	1	-2	0
SMILES	ALR H2O2 inh	ABHD5-PLIN5 inh	Rtt109 HAT inh	LANA-H2B inh	PRMT1 inh	rCAG RNA binder
Cc1ccc(S(=O)(=O)NNc2c3ccccc3nc3ccc(Cl)cc23)cc1	.	-5	.	.	15	4
Cc1ccnc(SCC(=O)N2CCN(c3ccccc3)CC2)n1	98*	3	0	-1	1	-5
c1ccc(OCCNc2ccn3nc(-c4ccccc4)cc3n2)cc1	.	5	.	.	3	7
CCOC(=O)CN(C(=O)c1snc(C(N)=O)c1N)C(C(=O)NCCC(C)C)c1ccc(C)cc1 (stereo not given)	.	-2	.	.	0	1
CCOc1ccc(-n2c(Cc3cc(=O)[nH]c(=O)[nH]3)nnc2SC(C)C(=O)OC)cc1 (stereo not given)	93*	0	3	-2	6	0
COc1cc(O)c2c(=O)c(-c3ccc(O[C@@H]4O[C@H](CO)[C@@H](O)[C@H](O)[C@H]4O)cc3)coc2c1	-5	6	-5	1	9	1
O=C(NCCN1CCN(c2ccccc2)CC1)C1CCCN(S(=O)(=O)c2cnc[nH]2)C1 (stereo not given)	97*	4	0	-2	.	.
COc1ccc(C(O)c2nc(-c3cncnc3)cs2)cc1 (stereo not given)	.	-2	.	.	2	-1
CCOCCCNC(=O)c1cc2c(-c3ccc(Cl)cc3)nn(C)c2s1	39	-3	2	6	5	3
O=C(NC1CCCC1)C(c1ccc(F)cc1)N(C(=O)c1csnn1)c1ccccc1F (stereo not given)	6	-2	-7	-1	0	-1
CCN1/C(=C/c2cccc[n+]2C)Sc2ccc(OC)cc21	98*	15	14	-37	10	1
CCCCC(NC(=O)CCc1c(C)c2cc3c4c(oc3c(C)c2oc1=O)CCCC4)C(=O)O (stereo not given)	96*	5	11	-1	-1	23
COc1ccc2cc(/C=C/C(=O)c3ccco3)c(Cl)nc2c1	?	.	.	-2	.	.
Brc1ccc(Br)c2cnccc12	.	8	3	.	3	0
CCOC(=O)c1[nH]c(C)c(C(=O)N2CCCC(Nc3ccc(C)c(C)c3)C2)c1C (stereo not given)	99*	-7	-8	-1	1	-10
CC(=O)c1c(O)c(C)c(O)c2c1OC1=CC(=O)/C(=C(/C)N)C(=O)C12C (stereo not given)	.	0	.	.	1	9
COC(=O)CCS(=O)(=O)c1cc(Cl)ccc1Cl	95*	1	.	0	3	-1
CCN1CCCc2cc(CN(CCN3CCOCC3)C(=S)Nc3ccc(OC)cc3)ccc21	99*	-5	2	7	2	1
CCN1C(=O)/C(=C/c2ccc(N3CCCC3)cc2)NC1=S	97*	3	-2	-9	-17	5
O=C(CSc1nc2ccccc2nc1N1CCCCC1)N1CCN(c2ccccc2)CC1	-3	2	1	-2	0	6
CCOc1ccc(C2C(C#N)=C(N)Oc3cc(O)ccc32)cc1OCC (stereo not given)	-3	2	-8	0	4	5
C=CCn1c(SCC(N)=O)nnc1-c1cc(Br)ccc1O	97*	-4	3	2	6	-1
C#CCN(C[C@H]1[C@H](OC(=O)Nc2c(C)noc2C)[C@H](OC(=O)Nc2c(C)noc2C)CN(C(=O)OC(C)C)N1C(=O)OC(C)C)S(=O)(=O)c1ccc(C)cc1	.	.	.	.	-1	7
Cc1cnc(NC(=O)CSC(=S)N2CCOCC2)s1	97*	3	1	-1	1	-1
CCN(CC)c1ccc(N2C(=O)CSC2=S)cc1	98*	-9	3	-5	17	16
O=C(Nc1ccc(N2CCCC2)cc1)c1ccccc1F	22	10	2	-3	5	8

Screening results (PubChem)
